Abeta rescue: restores growth of yeast expressing A-beta42 peptide; yeast expressing A-beta42, growth rescue, OD600, 48 h; response scale: 0% DMSO, 100% iron-clioquinol control; Potency, µM (top dose mostly 46.1 µM), usual class: activators; 410,000 tested, 0.063% active; note: nearly all actives have a fitted effect of over 55% in size
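Yeast A-beta toxicity model in growth medium with pinned compounds, 48 h at 30 C; growth read as absorbance at 600 nm. Normalized to FeCl3/clioquinol equimolar mix (positive) and DMSO (negative).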
FUS yeast rescue: rescues growth of FUS-expressing yeast. S. cerevisiae FUS-expressing, growth rescue, OD600, 24 h. Potency, µM (highest dose often 76.6 µM), actives largely listed as activators. 390,000 tested, 0.24% active; note: nearly all actives have a fitted effect of over 55% in size
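Compound concentration series was pinned onto galactose-induced FUS-expressing yeast seeded at OD 0.005. Plates sat 24hr at 30C; absorbance at 600 nm gave growth. DMSO served as background control.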
aSyn rescue: inhibitors of alpha-synuclein toxicity in yeast | Yeast expressing alpha-synuclein, growth rescue, BacTiter-Glo, 24 h | Potency, µM (highest dose often 46.1 µM), most hits filed as activators | 370,000 tested, 0.14% active | AID 652106; note: nearly all actives have a fitted effect of over 65% in size
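Galactose-induced alpha-syn yeast (OD600=0.02, raffinose-pregrown) + pinned cpd, 24 hr, 30 deg C; growth by BacTiter-Glo luminescence. Growth restoration scores as activation.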
TDP-43 yeast inh: inhibitors of TDP-43 toxicity in yeast; TDP-43 expressing yeast growth rescue, BacTiter-Glo, 24 h; Potency, µM (doses to about 46.1 µM), usual class: activators; 410,000 tested, 1.8% active; AID 652104; note: nearly all actives have a fitted effect of over 50% in size
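Luminescence from BacTiter-Glo reports growth of TDP-43-expressing yeast after 24 hr at 30 deg C with compound. Cells were raffinose-pregrown to mid-log, then seeded in galactose medium at OD600=0.02.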
Each line names hits and unclear results; the compound was inactive in the other large screens; ! = a repeat was not active. Sampled rows, rich in hits. Any-hit rate of the full collection: about 2.1%. Calls come from the whole dose curve; as a rule, active = well fitted curve in the direction sought with a large enough effect; inconclusive = small, poorly fitted or top-dose-only effect, or another doubt; inactive = no such curve, though single readings can be large; an effect the other way counts as inactive or inconclusive.

Cc1cccn2c(=O)c3cc(C(=O)N4CCCC(C)C4)sc3nc12 (stereo unspecified)	TDP-43 yeast inh inconclusive
Nc1ccc2c(c1)-c1ccc(F)cc1C2=O	aSyn rescue 14µM (no result: FUS yeast rescue)
CCc1nc2c(OCCC3CCCCC3)cccn2c1N(C)C(=O)c1ccc(OC)cc1	FUS yeast rescue 22µM
N#Cc1ccc(OCC(=O)NCCCN2CCCC2=O)cc1	none
Cc1ccc(-c2cc(NC(=O)c3ccccc3)on2)cc1	none
COC(=O)c1ccc2nc(-c3ccco3)c(Cc3cccc(F)c3)n2c1	aSyn rescue inconclusive, TDP-43 yeast inh 14.1µM
CCOc1ccc(NS(=O)(=O)c2ccc3[nH]c4c(c3c2)CCCC4)cc1	none (no result: aSyn rescue)
CC1CC(C)CN(C(=O)/C=C/c2ccc([N+](=O)[O-])s2)C1 (stereo unspecified)	TDP-43 yeast inh 22µM
Cc1ccc(-c2cc(C(=O)N3CCN(c4ccc(O)cc4)CC3)c3ccccc3n2)cc1	FUS yeast rescue inconclusive, TDP-43 yeast inh 16µM
COc1ccccc1-c1csc(C(O)c2ccc(F)cc2)n1 (stereo unspecified)	TDP-43 yeast inh inconclusive
COc1ccc(CNC(=O)c2ccc(Sc3ccc(Cl)cc3)c(NC(C)=O)c2)c(OC)c1	TDP-43 yeast inh 22µM (no result: aSyn rescue)
O=C(N/N=C\c1c(O)ccc2ccccc12)c1cncc(Br)c1	Abeta rescue inconclusive, aSyn rescue 20µM
O=C(N/N=C/c1cccc(NC(=O)c2ccc(Cl)cc2)c1)c1ccc(O)cc1	none
O=C(CC1(O)C(=O)N(Cc2ccccc2Cl)c2ccccc21)c1ccco1 (stereo unspecified)	none
CCCn1c(N2CCC(Cc3ccccc3)CC2)nc2c1c(=O)[nH]c(=O)n2C	TDP-43 yeast inh 22µM
CCC(=O)c1ccc(OCC(=O)N(Cc2nnc(-c3ccccc3Cl)o2)C2CC2)cc1	none
O=C1c2ccccc2NC(c2ccc(-c3ccc(Br)cc3)o2)N1O (stereo unspecified)	FUS yeast rescue inconclusive, aSyn rescue 22µM
CCCCCCN1C[C@H](n2cc(COC(=O)c3ccccc3)nn2)[C@@H](O)C[C@@H]1c1ccccc1	none
CCn1c(=O)c2sccc2n2c(CCCC(=O)Nc3ccc(OC)c(OC)c3)nnc12	none (no result: aSyn rescue)
O=C(NCc1ccco1)c1nnc(Cc2ccc(Cl)cc2)o1	none
O=C(COC(=O)c1ccccc1OCCOc1ccccc1)Nc1ccccc1Br	none (no result: Abeta rescue, FUS yeast rescue, TDP-43 yeast inh)
CCCCN1C(=O)C(CC(=O)NCC2CCCCC2)CC(C(=O)N(C(C)C)C(C)C)=C1C (stereo unspecified)	none
CCN1C(c2ccc(F)cc2)=CS/C1=C(\C#N)c1nnc2n1-c1ccccc1SC2	none
COCOCCn1cc(CN2CCS(=O)(=O)N(Cc3ccc(-c4ccc(Cl)cc4)cc3)C(C(C)C)C2=O)nn1 (stereo unspecified)	none
CCCCCCOc1ccc(NC(=O)CC2C(=O)N(CC)C(=S)N2Cc2ccco2)cc1 (stereo unspecified)	aSyn rescue 14.1µM, TDP-43 yeast inh inconclusive (no result: FUS yeast rescue)
C=CCc1cccc(/C=N/NC(=O)c2ccccc2Br)c1O	Abeta rescue inconclusive, aSyn rescue inconclusive, TDP-43 yeast inh 15.8µM
CC(C)Cc1ccc(CN2C(C(C)C)C(=O)N(Cc3cn(CCC4OCCO4)nn3)CCS2(=O)=O)cc1 (stereo unspecified)	FUS yeast rescue inconclusive, TDP-43 yeast inh 11µM
CCC(NC(=S)NCc1ccc(F)cc1)c1ccc(C(C)C)cc1 (stereo unspecified)	Abeta rescue 7.1µM
CCO/C=C1/C(=O)N(c2ccc(OC)cc2)C(=O)c2ccccc21	none
c1ccc(CCNc2ncnc3c2cnn3-c2ccccc2)cc1	TDP-43 yeast inh 16µM
O=C(CN(C(=O)Cn1nnc(-c2cccs2)n1)c1ccc2c(c1)OCCO2)NCC1CCCO1 (stereo unspecified)	none
O=C(Nc1ccc(N2CCN(Cc3ccccc3Cl)CC2)cc1)c1cccnc1	none
CCn1cc(Br)c(C(=O)Nc2ccc(Cl)cc2Cl)n1	TDP-43 yeast inh 4.47µM
Cc1cc(C)nc(NC(=O)/C=C/c2ccc(Cl)cc2Cl)c1	TDP-43 yeast inh 7.1µM (no result: FUS yeast rescue)
Cc1ccc(OCC(=O)N/N=C\c2c(C)[nH]n(-c3ccccc3)c2=O)c([N+](=O)[O-])c1	Abeta rescue inconclusive, FUS yeast rescue inconclusive, aSyn rescue 20µM
O=C(CCNS(=O)(=O)c1cccc2nsnc12)Nc1ccc(F)cc1	none (no result: aSyn rescue)
Cc1c(C(=O)N2CCN(S(=O)(=O)c3cccs3)CC2)oc2ccc(F)cc12	none
Fc1cccc(Cl)c1CSc1nnnn1-c1ccc2c(c1)OCO2	none
Cc1ccccc1C1C(C#N)=C2N=C(N)c3ccccc3N2C2=C1C(=O)CCC2 (stereo unspecified)	none
Cc1cc(C(=O)C(=O)Nc2nncs2)c(C)n1-c1ccc(Cl)cc1	TDP-43 yeast inh 11.2µM (no result: aSyn rescue)
COCCN(C(=O)c1ccc(N2C(=O)c3ccccc3C2=O)cc1)c1c(N)n(CC(C)C)c(=O)[nH]c1=O	none
Cc1ccsc1CN(C(=O)c1oc2ccccc2c1C)C1CCS(=O)(=O)C1 (stereo unspecified)	TDP-43 yeast inh inconclusive (no result: aSyn rescue)
CCCCCCCCN1C(=O)[C@H](CC(=O)NCCCOC)C[C@@]2(C(=O)OCC)CCCC=C12	FUS yeast rescue 13µM
O=S(=O)(c1ccccc1)C1CON(Cc2ccccc2)C1c1ccccc1 (stereo unspecified)	none
COC(=O)c1ccccc1NC(=O)CN1C(=O)COc2ccc(Cl)cc21	TDP-43 yeast inh 12.6µM (no result: aSyn rescue)
COc1ccc(-c2nc3c(C)cc(Br)cn3c2Cc2cccc(F)c2)cc1OC	FUS yeast rescue inconclusive, TDP-43 yeast inh 15.8µM
CCOc1ccc(CNC(=O)C2CCN(C(=O)c3sccc3-n3cccc3)CC2)cc1	none (no result: aSyn rescue)
CC(=O)/C(=N/Nc1cccc(Cl)c1)N1CCOCC1	TDP-43 yeast inh 18µM
CCn1c(-c2cccnc2Cl)nc2cc(Cl)c(Cl)cc21	TDP-43 yeast inh inconclusive
CCc1nc2ccccc2c(C(=O)OCC(=O)N(C)Cc2ccccc2)c1C	TDP-43 yeast inh 35µM
COc1cccc(C(=O)Nc2c3c(nn2-c2ccccc2C)CS(=O)C3)c1OC (stereo unspecified)	none
C=CCOc1ccc2nc(NC(=O)OC)[nH]c2c1	none
COc1ccc(OC)c(-n2c(-c3cc(-c4ccco4)[nH]n3)n[nH]c2=S)c1	none
COc1ccc(C=NN=C2c3ccccc3-c3ccccc32)cc1O	TDP-43 yeast inh 18µM (no result: FUS yeast rescue)
O=[N+]([O-])c1ccc2c(c1)-c1ccccc1C2=NO	TDP-43 yeast inh inconclusive (no result: FUS yeast rescue)
O=C(N/N=C/c1cccc(F)c1)NC1CCCCC1	TDP-43 yeast inh 12.6µM
COc1ccc(N2CCN(S(=O)(=O)c3c(C)nc4scc(C)n4c3=O)CC2)cc1	TDP-43 yeast inh 14.1µM!
Oc1ccc(Br)cc1-c1ccn[nH]1	TDP-43 yeast inh 12.6µM (no result: FUS yeast rescue)
COc1ccc(C2CC(c3ccccc3C(F)(F)F)=NN2c2ccc(S(N)(=O)=O)cc2)cc1 (stereo unspecified)	none
COc1ccc(C(=O)Nc2ccc(S(=O)(=O)Nc3nccnc3OC)cc2)cc1	TDP-43 yeast inh 0.32µM
CN(C)S(=O)(=O)c1cccc(COc2ncnc3c(Cl)cc(Cl)cc23)c1	none
O=C(N/N=C/c1sc(N2CCOCC2)nc1-c1ccccc1)c1ccccc1Cl	none

Screening data deposited in PubChem by National Center for Advancing Translational Sciences (NCATS).
